Screens: PubChem, National Center for Advancing Translational Sciences (NCATS)
Only some compounds are listed: those with a hit (about 21% of all), similar ones and a draw of the others.
TDP1 cell CPT: DT40-hTDP1 cell growth loss with CPT; Potency, µM (doses to about 46.2 µM), without a hit: at the highest dose activity change, negative = growth inhibition, most hits filed as inhibitors; AID 686979; 420,000 compounds, 12% hits; chicken DT40 Tdp1-/-;hTDP1 cells + 20 nM CPT, ATP luminescence, 48 h; further: potency means the concentration at half of the fitted maximal effect; on the % scale 0 is the no-effect control and ±100 the full control effect; nearly all actives have a fitted effect of over 55% in size
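Cell growth measured by CellTiter-Glo luminescence after a minimum 48 h, 37 C compound exposure with 20 nM CPT in Tdp1-knockout DT40 cells stably expressing hTDP1, seeded 400/well; qHTS titration format.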
TDP1 cell noCPT: qHTS for Inhibitors of human tyrosyl-DNA phosphodiesterase 1 (TDP1): qHTS in cells in absence of CPT. Potency, µM (series often up to 46.2 µM), inactives show top-dose activity change, negative = growth inhibition, actives largely listed as inhibitors. 420,000 compounds, 15% hits. DT40 Tdp1-/- hTDP1 cells, no CPT, ATP luminescence, 48 h; further: potency means the concentration at half of the fitted maximal effect; on the % scale 0 is the no-effect control and ±100 the full control effect; nearly all actives have a fitted effect of over 55% in size
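Chicken DT40 Tdp1-/- cells complemented with human TDP1, screened without camptothecin (DMSO vehicle only), 400 cells/well. Compounds pin-transferred, cells incubated at 37 °C for at least 48 hr. Growth read as ATP-dependent luminescence (CellTiter-Glo, 30 min at RT).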
IL-1B inflam inh: inhibitors of inflammasome signaling (IL-1 beta secretion) | THP-1 LPS/ATP IL-1B secretion, AlphaLISA, 16 h; stronger effect = lower value | activity change, % at 57.5 µM | 360,000 compounds, 4.7% hits | AID 743279; in the data active means activity change below about -50%; inconclusive means mostly about -30% to -49%; further: on the % scale 0 is the no-effect control and ±100 the full control effect
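THP-1 cells pretreated 1 hr with compounds (up to 57.5 uM final), then stimulated with LPS (250 ng/mL final) plus ATP (1.25 mM final); secreted IL-1B measured by AlphaLISA after 16 hr, decreased signal indicating inhibition.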
D3 ag: D3 dopamine receptor (human) agonism | D3R DiscoveRx beta-arrestin cells, luminescence, 90 min | 410,000 compounds, 0.58% hits | max activation, % | AID 652048; in the data active means max activation above about 30%; further: 0% is about no effect
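Agonist mode: compounds and dopamine controls were applied to plated cells for 90 min at 37 degrees C after an overnight attachment at 1500 cells/well. Luminescent read-out followed 30 - 60 minutes at room temperature with DiscoveRx detection reagent.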
ClpP mod: qHTS Assay for Activators of ClpP; purified B. subtilis ClpP, FRET peptide cleavage, 20 min; Potency, µM (titrated, usually from 57.5 µM), without a hit: at the top dose activity change, negative = active; 340,000 compounds, 1.9% hits; active means well fitted falling curve with a large enough effect; inconclusive means small, poorly fitted or top-dose-only effect; inactive means no such curve, though single readings can be large or run the other way; further: potency means the concentration at half of the fitted maximal effect; the source files actives as falling curves though it sought activators and does not explain the sign; nearly all actives have a fitted effect of over 65% in size
Target sequence (P80244 whole entry, looked up): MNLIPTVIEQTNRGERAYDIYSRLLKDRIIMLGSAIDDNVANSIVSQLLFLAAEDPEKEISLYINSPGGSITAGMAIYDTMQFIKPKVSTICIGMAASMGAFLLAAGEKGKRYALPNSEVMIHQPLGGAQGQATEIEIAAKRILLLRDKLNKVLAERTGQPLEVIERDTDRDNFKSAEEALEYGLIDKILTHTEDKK
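ClpP 10 microg/mL final, pH 8 Tris/KCl buffer with BSA, glycerol, Tween-20; compound pinned in; FRET-FV substrate; RT 20 min; Ex320/Em430; ΔFRET vs ADEP 5.8 microM, DMSO, no enzyme.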
D3 antag: antagonists of human D3 dopamine receptor; P35462; D3R cells, DiscoveRx beta-arrestin luminescence, antagonist mode; stronger effect = lower value; max response, negative = inhibition, %; 360,000 compounds, 2.5% hits; in the data active means max response below about -50%; inconclusive means no clear call, values can overlap the other calls; further: on the % scale 0 is the no-effect control and ±100 the full control effect
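Cells expressing the human receptor were seeded at 1500 cells/well, incubated overnight at 37 degrees C in 5% CO2, then exposed to library compounds with dopamine controls for 90 minutes at 37 degrees C before luminescent detection.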
ClpP validation: validation of B. subtilis ClpP protease hits (inhibitors); Potency, µM (highest dose often 57.5 µM), without a hit: top-dose activity change, negative = inhibition, hits mostly inhibitors; shares compounds with ClpP mod; purified B. subtilis ClpP, FRET-FV substrate cleavage, 20 min; AID 743245; 470 compounds, 40% hits; further: potency means the concentration at half of the fitted maximal effect; on the % scale 0 is the no-effect control and ±100 the full control effect; nearly all actives have a fitted effect of over 70% in size
* hit, by the source's call; ? = inconclusive; . = no result given. Unless noted, the call rests on the fitted dose curve; in most records, active means well fitted inhibition curve with a large enough effect; inconclusive means small, poorly fitted or top-dose-only effect; inactive means flat fitted curve, though single readings scatter.

SMILES	TDP1 cell CPT	TDP1 cell noCPT	IL-1B inflam inh	D3 ag	ClpP mod	D3 antag	ClpP validation
CCOC(=O)C(O)(c1ccc(NC(=O)Oc2ccccc2)cc1)C(F)(F)F (stereo unspecified)	-19%	?	7	-10	-1%	?	.
Cc1ccc2c(c1)cc(C(=O)Nc1ccccc1C)n2C	?	1.2µM*	.	-18	34%	.	?
Cc1cc(NC(=O)CSc2nc3c([nH]c4ccccc43)c(=O)n2-c2ccc(Cl)cc2)no1	-22%	-12%	.	5	37%	.	-19%
COC(=O)N1CCC2(CCN(CC(C)C)CC2)CC1	-7%	-11%	.	.	.	.	.
Nc1c(C(=O)NCc2ccco2)c2nc3ccccc3nc2n1CCN1CCOCC1	?	?	-20	-16	10µM*	-29	22µM*
CCCCCn1c(N)c(C(=O)NCCN2CCOCC2)c2nc3ccccc3nc21	?	13µM*	-58*	0	8.9µM*	4	24µM*
CCOc1ccc(CN(CCc2ccc3c(c2)OCO3)Cc2ccc(CC)cc2)cc1	?	?	.	-46	0%	.	.
CC(=O)OC1CC[C@@]2(C)C3CC[C@]4(C)C(=O)CCC4C3CC[C@H]2C1 (stereo partly specified)	?	-1%	.	.	.	.	.
Nc1c(C(=O)OC2CCCCC2)c2nc3ccccc3nc2n1CC1CCCO1 (stereo unspecified)	?	16µM*	?	-2	45%	-9	?
CC(C)CN1CCCC2(CCN(C(=O)Oc3ccccc3)CC2)C1	4%	-14%	.	.	.	.	.
